Screens from PubChem BioAssay.
This is a sample that favours compounds with a hit; in the whole collection about 2.9% have one here.
dFosB act = activators of delta FosB homodimer, primary screen, biochemical, fluorescence polarization, TAMRA-CDK5 oligo, single point. actives 0.99% (n = 340,000). activation, % at 25 µM. AID 493131, 2011. purified delta FosB; percent of positive-control signal above neutral wells. Protein FosB (Mus musculus), P13346;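 active means mean activation above about 17%, with every replicate also reaching it, limit read from the data, passing the limit was not always enough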
MEKK2mut PB1 HTS = MEK5 binding signal on mutant MEKK2 PB1, primary screen, biochemical, multiplex bead flow cytometry, Alexa488-MEK5. percent response, % at 10 µM. Alexa488-MEK5 binding to MEKK2 mutant. AID 1530, 2009. actives 0.35% (n = 290,000); in the data active means percent response above about 24%, passing the limit was not always enough
MEKK2 WT-MEK5 = modulators of MEK5 binding to wildtype MEKK2, primary screen, biochemical, multiplex bead flow cytometry, Alexa488-MEK5; actives 1.1% (n = 290,000); Alexa488-MEK5 binding to MEKK2 WT; actives lie on both sides; binding response (% of control), % at 10 µM; in the data active means binding response below about 67% or above about 130%
MEKK3 PB1 HTS = modulators of MEKK3-MEK5 PB1 binding, primary screen, biochemical, wildtype MEKK3, multiplex bead flow cytometry, Alexa488-MEK5; binding response (% of control), % at 10 µM; Mitogen-activated protein kinase kinase kinase 3 (Homo sapiens), Q99759; actives 1.4% (n = 290,000); bead-based flow cytometry, Alexa488-MEK5 binding to MEKK3; actives lie on both sides; 0 = blocked by unlabeled MEK5, 100 = vehicle;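 active means binding response more than 3 SD above or below the average of its plate-row segment, actives on both sides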;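 further: Alexa488 bead fluorescence after subtracting the streptavidin-only scavenger bead signal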
Target sequence (Q99759 whole entry, looked up): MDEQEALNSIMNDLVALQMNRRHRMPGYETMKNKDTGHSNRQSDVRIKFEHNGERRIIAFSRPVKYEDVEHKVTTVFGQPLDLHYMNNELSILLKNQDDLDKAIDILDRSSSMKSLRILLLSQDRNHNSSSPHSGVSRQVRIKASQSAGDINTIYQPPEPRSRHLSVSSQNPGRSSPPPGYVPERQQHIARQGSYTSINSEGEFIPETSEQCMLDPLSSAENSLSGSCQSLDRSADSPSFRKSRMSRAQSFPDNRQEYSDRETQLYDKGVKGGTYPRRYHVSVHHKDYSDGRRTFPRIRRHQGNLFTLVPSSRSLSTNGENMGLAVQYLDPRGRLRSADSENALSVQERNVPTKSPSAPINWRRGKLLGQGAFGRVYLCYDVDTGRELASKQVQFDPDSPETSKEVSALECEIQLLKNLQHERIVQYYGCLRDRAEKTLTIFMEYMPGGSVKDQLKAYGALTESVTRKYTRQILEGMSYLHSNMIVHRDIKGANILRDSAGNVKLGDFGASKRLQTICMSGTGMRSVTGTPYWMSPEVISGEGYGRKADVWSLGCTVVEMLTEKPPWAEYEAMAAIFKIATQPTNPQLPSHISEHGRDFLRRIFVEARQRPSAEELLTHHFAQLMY
FID counter = compounds displacing fluorescent DNA intercalator, primary screen, artefact control for HCV NS3 helicase inhibitor project, biochemical, FID fluorescence. DNA fluorescent intercalator displacement. inhibition, % at 7.9 µM. actives 0.17% (n = 290,000); in the data active means inhibition above about 37%;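 further: 0% = vehicle and 100% = reference compound; higher means more ethidium bromide displaced from hairpin DNA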
MEKK2wt confirm = modulators of MEK5 binding to wildtype MEKK2, confirmation, biochemical, single concentration, multiplex bead flow cytometry; shares compounds with MEKK3 PB1 HTS; Alexa488-MEK5 binding to MEKK2 WT; actives lie on both sides; binding response (% of control), % at 10 µM; actives 2.4% (n = 5,900); AID 1892, 2009; in the data active means binding response below about 16% or above about 210%; inactive means in between
MEKK2mut confirm = mutant MEKK2 PB1-MEK5 binding signal retest – biochemical, single concentration, multiplex bead flow cytometry, confirmation; shares compounds with MEKK3 PB1 HTS; Alexa488-MEK5 binding to MEKK2 mutant; percent response, % at 10 µM; actives 2% (n = 5,900); AID 1893, 2009; in the data active means percent response mostly above about 71%, no sharp cut-off; inactive means mostly below about 38%;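 further: higher means compound restores mutant binding toward wildtype level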
MEKK3-MEK5 inh = MEKK3 wild-type PB1 binding to MEK5, inhibitors, confirmation, biochemical, bead multiplex flow cytometry, single concentration, wildtype; binding response (% of control), % at 10 µM; actives 1.8% (n = 5,900); shares compounds with MEKK3 PB1 HTS; Alexa488-MEK5 binding to MEKK3; hits give low values; AID 1894, 2009;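 active means binding response below 72% of control, or above a set upper limit, though filed actives all read lower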;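 further: 100% = DMSO only wells and 0% = binding blocked by excess unlabeled MEK5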
* = called active by the depositor; . = no result shown; [ ] = another dose, or the depositor's remark.

SMILES	dFosB act	MEKK2mut PB1 HTS	MEKK2 WT-MEK5	MEKK3 PB1 HTS	FID counter	MEKK2wt confirm	MEKK2mut confirm	MEKK3-MEK5 inh
Cc1ccc2nc(NC(=O)c3cccs3)sc2c1	10	0	102	96	1	.	.	.
Cc1ccc(-c2n[nH]c(=O)c3ccccc23)cc1S(N)(=O)=O	-11	2	98	98	-3	.	.	.
CCC(=O)NN1CCc2cc3ccc(C)cc3nc21	-2	2	103	103	-3	.	.	.
CC1(C)CC(=O)C2=C(C1)N(c1ncn[nH]1)C(N)=C(C#N)C2c1ccccc1 (stereo unspecified)	0	0	109	137*	-1	111	6	109
COc1ccc(C2C3=C(CC(C)(C)CC3=O)Oc3ncn(CC(C)C)c(=N)c32)cc1 (stereo unspecified)	0	4	106	104	-26	.	.	.
N#Cc1ccc(-c2csc(NC(=O)c3cc(-c4cccs4)nc4ccccc34)n2)cc1	1	-31	38*[inhibitor]	63*[inhibitor]	0	103	10	107
O=C(O)c1ccc(CS(=O)(=O)Cc2ccccc2F)o1	4	1	106	105	3	.	.	.
Cc1cccc(Cn2cnc3ccccc32)c1	-7	4	109	101	-8	.	.	.
COc1nc(N)nc(N)c1NS(=O)(=O)c1ccc(C)cc1	2	6	110	103	0	.	.	.
CC(C)CNC(=O)NC(=O)COC(=O)c1cccc(NS(=O)(=O)c2ccc(F)c(F)c2)c1	-13	1	109	134*	-19	104	7	101
Cc1cccc(CC(=O)NCCn2c(C)cc3ccccc32)c1	4	0	63*[inhibitor]	79*[inhibitor]	-9	105	-1	100
COc1ccc(C(CCN2CCCC(C)C2)c2c(OC)cc(OC)c3c(-c4ccccc4)cc(=O)oc23)cc1 (stereo unspecified)	-5	41*	207*	110	.	190	52	110
Cc1ccc(C)c(-n2cc(CNCCCn3cccn3)c(-c3ccccc3)n2)c1	3	1	108	99	26	.	.	.
O=C(Cc1ccccc1)Nc1cc(C(=O)c2ccccc2)ccc1N1CCOCC1	1	4	107	109	-29	.	.	.
O=C(COc1cccc(NC(=O)c2cccs2)c1)c1ccc(F)cc1	-16	1	105	138*	-6	104	2	105
COc1ccc(Nc2nc(-c3cccc([N+](=O)[O-])c3)nc3ccccc23)cc1	-6	3	141*	126	4	107	-1	102
Cc1ccc(Cn2cc(/C=N/Nc3ccc([N+](=O)[O-])cn3)c3ccccc32)cc1	-1	15	53*[inhibitor]	98	0	100	-4	98
Cc1cccc(NCc2cc(Cl)ccc2O)n1	3	4	107	82*[inhibitor]	4	101	3	101
COc1ccc2[nH]cc(CCNS(=O)(=O)c3ccc(C)cc3)c2c1	0	10	105	105	-13	.	.	.
O=C(c1ccc(OC2CCN(CCc3ccccc3)CC2)cc1)N1CCC(CO)CC1	-8	2	103	101	8	.	.	.
Cc1ccc(CSCCC(=O)NCCC2=CCCCC2)cc1	2	1	114	130*	-23	106	2	101
COc1ccc(C2C3=C(CC(C)(C)CC3=O)Oc3ncn(Cc4ccco4)c(=N)c32)cc1 (stereo unspecified)	5	-26	-1.0*[inhibitor]	2.0*[inhibitor]	-23	105	7	103
CCCC[C@@H](CNC)NC[C@H](NCCCCC1CCCCC1)C(C)C	12	30*	133	102	13	143	21	109
O=c1[nH]c(SCc2nc3ccccc3c(=O)n2-c2ccccc2C(F)(F)F)nc2ccccc12	-6	-2	75	67*[inhibitor]	-17	98	4	101
CCc1ccc(C(C(=O)NCCOC)N(C(=O)Cn2nnc3ccccc32)c2cccnc2)cc1 (stereo unspecified)	0	5	2.0*[inhibitor]	2.0*[inhibitor]	-22	102	-1	101
SMILES	dFosB act	MEKK2mut PB1 HTS	MEKK2 WT-MEK5	MEKK3 PB1 HTS	FID counter	MEKK2wt confirm	MEKK2mut confirm	MEKK3-MEK5 inh
CCOc1ccc(S(=O)(=O)/N=C(/Nc2ccc(S(N)(=O)=O)cc2)c2ccccc2)cc1	-4	.	.	.	.	.	.	.
CCOC(=O)CSc1c(-c2ccc(Cl)cc2)[nH]c2ccccc12	-7	8	109	155*	3	103	-4	97
CCCCN(C)CCNC(=O)CN1C(=O)CSc2ccc(S(=O)(=O)N3CCCCC3)cc21	-5	-2	100	96	27	.	.	.
CC1(C)CC(=O)C2=C(C1)Nc1ncnn1C2c1cccs1 (stereo unspecified)	-6	1	124	145*	-7	110	6	107
COC(=O)Cn1c(=NC(=O)c2cc(OC)cc(OC)c2)sc2cc(OC)ccc21	12	0	103	130*	-3	99	-10	105
O=C(O)CCC(=O)Nc1ccc(Cc2ccc(NC(=O)CCC(=O)O)c(O)c2)cc1O	-1	4	107	111	-1	.	.	.
CN1CCN(CC(O)COc2ccc(Cl)cc2)CC1 (stereo unspecified)	-4	10	109	103	3	.	.	.
CC(c1ccccc1)N1C(=O)NC(NC(=O)c2cccnc2)(C(F)(F)F)C1=O (stereo unspecified)	0	-3	0.0*[inhibitor]	0.0*[inhibitor]	-2	97	-8	96
